Target: Neuropilin-1 (Homo sapiens) (UniProt O14786)
Assay: NRP-1 b1b2 CendR peptide binding inhibitors, dose response, biochemical, FP and AlphaScreen panel (AID 651650)
Settings: NRP-1 b1b2 / RPARPAR peptide binding, FP or AlphaScreen; run 1, at 100 µM (top of the series)

Chain of Neuropilin-1 (Homo sapiens) (O14786 whole entry, looked up): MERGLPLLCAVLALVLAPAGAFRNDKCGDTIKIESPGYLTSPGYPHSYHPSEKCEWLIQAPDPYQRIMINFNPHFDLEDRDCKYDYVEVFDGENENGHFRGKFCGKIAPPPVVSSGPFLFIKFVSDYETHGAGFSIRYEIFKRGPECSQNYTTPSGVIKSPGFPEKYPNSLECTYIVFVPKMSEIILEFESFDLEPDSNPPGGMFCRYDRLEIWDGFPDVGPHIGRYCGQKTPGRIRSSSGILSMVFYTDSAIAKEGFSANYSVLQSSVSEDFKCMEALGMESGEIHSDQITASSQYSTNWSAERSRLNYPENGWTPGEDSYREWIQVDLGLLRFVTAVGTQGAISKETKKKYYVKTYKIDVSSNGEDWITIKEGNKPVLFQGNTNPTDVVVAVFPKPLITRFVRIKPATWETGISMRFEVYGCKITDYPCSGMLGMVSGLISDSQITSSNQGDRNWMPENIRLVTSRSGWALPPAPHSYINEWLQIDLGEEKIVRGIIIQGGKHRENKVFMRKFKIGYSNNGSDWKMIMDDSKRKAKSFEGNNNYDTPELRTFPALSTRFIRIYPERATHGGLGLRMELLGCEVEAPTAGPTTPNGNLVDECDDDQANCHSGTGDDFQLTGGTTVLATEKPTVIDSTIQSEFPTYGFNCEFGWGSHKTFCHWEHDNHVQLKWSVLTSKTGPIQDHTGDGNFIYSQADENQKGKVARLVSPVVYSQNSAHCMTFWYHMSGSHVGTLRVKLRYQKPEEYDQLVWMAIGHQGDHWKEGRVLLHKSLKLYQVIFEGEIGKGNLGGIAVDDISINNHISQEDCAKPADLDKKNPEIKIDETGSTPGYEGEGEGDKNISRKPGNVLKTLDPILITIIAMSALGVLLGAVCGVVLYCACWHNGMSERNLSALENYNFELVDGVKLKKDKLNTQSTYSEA

| Compound | inhibition [%] |
| --- | --- |
| O=C(c1cccc(F)c1)N1CCN(c2ccc([N+](=O)[O-])c(N3CCCCC3)c2)CC1 | 33.3 |
| CCOC(=O)c1ccc(N2CCN(C(=O)c3ccccc3)CC2)c(NC(=O)c2ccco2)c1 | 40.4 |
| CCOc1ccc(/C=C2/Sc3ccc(C(=O)NCC4CCCO4)cc3N(C)C2=O)cc1OC (centres undefined) | 77.7 |
| Cc1cccc(CN2CCN(C3CN(Cc4cn(Cc5cccc(Cl)c5)nn4)S(=O)(=O)C3)CC2)c1 (centres undefined) | 33.2 |
| O=c1oc(Nc2ccccc2F)nc2ccccc12 | 25.1 |
| CCc1cc(C(=O)OC)c(NC(=O)c2ccoc2C)s1 | 41.2 |
| COC(=O)Cc1ccc(NC(=S)NCCCO)cc1 | 49.7 |
| COc1ccc2c(c1)N(C)/C(=C1/SC(=NCc3ccccc3)N(c3ccccc3)C1=O)S2 | 36.5 |
| CC1CCN(C(=O)CSc2nncn2C)CC1 | 0.359 |
| CCOC(=O)N1CCN(C(=O)c2cc3n(n2)C(C(F)(F)F)CC(c2ccc4c(c2)OCO4)N3)CC1 (centres undefined) | 30.7 |
| O=c1ccsn1Cc1ccccc1 | 11.6 |
| COc1ccccc1COc1ccc2c(C)c(CC(=O)O)c(=O)oc2c1C | 44.2 |
| COc1cc(C(=O)OCC(=O)Nc2c(F)c(F)c(F)c(F)c2F)cc(OC)c1OC | 17.8 |
| O=C(Nc1cccc(C(F)(F)F)c1)C1Cc2c(-c3cccc(F)c3)ccnc2O1 (centres undefined) | 18.4 |
| CC(C)NC(=O)c1c(CSc2ccccc2)noc1C(=O)NCc1ccccc1 | 49 |
| Cc1csc(NC(C)c2nc3cc(C(F)(F)F)ccc3n2CCOCCO)n1 (centres undefined) | 20 |
| Cc1ccnc(N2CCC(C(=O)Nc3ccc4c(c3)OCCO4)CC2)n1 | 41.7 |
| COC(=O)N[C@@H]1C[C@H]2[C@@H]3CC[C@H]4C[C@@H](OC)CC[C@]4(C)[C@H]3CC[C@]12C | 57.8 |
| O=C1CCC[C@@H]2Cc3nc4cc5c(cc4cc3[C@@H]3CCN1[C@H]23)OCO5 | 30.9 |

From PubChem BioAssay AID651650 (Sanford-Burnham Center for Chemical Genomics, 2012)
